Source: PubChem BioAssay
GLS inh = blocks human kidney-isoform glutaminase activity; GLS enzymatic activity, qHTS titration; Potency, µM (highest dose often 45.5 µM), for the others: at the top dose activity change, negative = inhibition, actives largely listed as inhibitors; 410,000 compounds, 0.21% hits; AID 624170; also: % is scaled to controls: 0 for no effect and ±100 for the full control effect
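Human kidney-isoform GLS in 45 mM KH2PO4 pH 8.2, 0.02% Tween-20, with compound, started with 1mM L-Glutamine (added stock). Glutamate oxidase/HRP/Amplex red coupled fluorescence read at start and after 30 min at RT.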
12-LOX inh = blocks human arachidonate 12S-lipoxygenase | P18054 | purified 12hLO, xylenol orange hydroperoxide absorbance | Potency, µM (highest dose often 108 µM), without a hit: top-dose activity change, negative = inhibition, most hits filed as inhibitors | AID 1671190 | 580,000 compounds, 1.1% hits; also: % is scaled to controls: 0 for no effect and ±100 for the full control effect
Target sequence (P18054 whole entry, looked up): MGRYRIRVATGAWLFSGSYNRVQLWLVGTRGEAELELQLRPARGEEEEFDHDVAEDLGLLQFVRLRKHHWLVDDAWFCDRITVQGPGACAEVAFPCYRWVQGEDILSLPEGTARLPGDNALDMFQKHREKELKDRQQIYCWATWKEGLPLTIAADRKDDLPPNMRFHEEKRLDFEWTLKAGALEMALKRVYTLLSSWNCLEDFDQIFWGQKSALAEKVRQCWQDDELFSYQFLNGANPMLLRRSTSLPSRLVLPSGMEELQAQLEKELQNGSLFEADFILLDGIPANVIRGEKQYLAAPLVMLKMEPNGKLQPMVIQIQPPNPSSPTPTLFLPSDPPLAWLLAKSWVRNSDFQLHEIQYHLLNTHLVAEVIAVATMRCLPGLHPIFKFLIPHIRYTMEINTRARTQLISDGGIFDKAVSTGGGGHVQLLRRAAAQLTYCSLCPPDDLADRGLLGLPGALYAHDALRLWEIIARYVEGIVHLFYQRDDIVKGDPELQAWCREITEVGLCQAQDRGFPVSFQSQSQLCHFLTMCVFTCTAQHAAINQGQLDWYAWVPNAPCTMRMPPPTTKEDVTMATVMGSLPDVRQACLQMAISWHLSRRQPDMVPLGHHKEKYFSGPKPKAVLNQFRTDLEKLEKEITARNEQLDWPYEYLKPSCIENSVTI
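Purified human 12hLO (150 nM final) in 25 mM Hepes, 0.01% Triton X-100, pH 7.0 was preincubated 15 min at room temperature with compound. Then 40 uM arachidonic acid was added, 30 min. Hydroperoxide was read by Fe-XO absorbance ratio 573/405 nm.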
Glioma ERSR ind = inducers of ER stress response in human glioma cells; U87-MG GRP78 promoter luciferase reporter, 16 h; Potency, µM, for the others: top-dose activation, hits mostly activators; 420,000 compounds, 0.02% hits; AID 602332; also: series mostly up to about 76 µM; % of control where 0% means no effect; nearly all actives have a fitted effect of over 35% in size
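Stably transfected U87-MG glioma cells carrying a GRP78-based luciferase sensor; 16 h compound incubation. Luminescence end-point read 10 min after Bright-Glo addition at room temperature.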
GLP-1R agonist = activates the human GLP-1 receptor. P43220. HEK293 GLP-1R CRE-luciferase, luminescence, 4-6 h; cells express a hypersensitive GLP-1R form. Potency, µM (top dose mostly 45.6 µM), without a hit: top-dose activation, most hits filed as activators. 380,000 compounds, 0.007% hits; also: % of control where 0% means no effect
PTHR1 agonist = agonists of human PTHR1 parathyroid hormone receptor | Potency, µM (series often up to 115 µM), without a hit: at the top dose activation, actives largely listed as activators | 410,000 compounds, 0.075% hits | AID 743266 | HEK293 GP2 PTHR1 cells, GloSensor cAMP luminescence, 1 h; also: nearly all actives have a fitted effect of over 55% in size
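HEK-293-derived GP2 cells expressing PTHR1 and a GloSensor cAMP reporter, 3,000/well, plated overnight, given luciferin plus IBMX (each 0.5 mM as added) for 1 h at 37 °C, then compound for 1 h at 37 °C. Luminescence was read after 15 min at room temperature.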
GLP1R inv ag = acts as inverse agonist at human GLP-1 receptor; P43220; HEK293 GLP-1R CRE-luciferase, luminescence, 24 h; GLP-1R form is constitutively active; Potency, µM (titrated, usually from 38.3 µM), for the others: top-dose activity change, negative = inhibition, actives largely listed as inhibitors; 410,000 compounds, 1.6% hits; AID 624417; also: % is scaled to controls: 0 for no effect and ±100 for the full control effect; nearly all actives have a fitted effect of over 55% in size
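Luminescence readout: a drop in cAMP-driven luciferase signal flags inverse agonism at a constitutively active GLP-1R stably expressed in HEK293. Compound exposure lasted 24 hr at 37 deg C, 5% CO2.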
An asterisk follows results filed as active; i = inactive; ? = inconclusive; . = no result given; [ ] = dose if it differs, or a comment. Most compounds without a hit are left out; they make up all but 2.3% or so of the library. Calls follow the shape of the dose curve; as a rule, active = well fitted curve in the direction sought with a large enough effect; inconclusive = small, poorly fitted or top-dose-only effect, or another doubt; inactive = no such curve, though single readings can be large; an effect the other way counts as inactive or inconclusive. Potency is read from the fitted curve at half-maximal effect.

SMILES	GLS inh	12-LOX inh	Glioma ERSR ind	GLP-1R agonist	PTHR1 agonist	GLP1R inv ag
CC(C)C(=O)NCCNC(=O)c1ccc2ccccc2n1	.	-8%	.	.	.	.
COc1ccc(NC(=S)NCc2ccco2)cc1	19%	0%	-1%	-3%	-7%	-4%
O=C(CSc1nnc(-c2ccc(O)cc2)o1)c1ccc(Br)cc1	-2%	7%	-2%	.	i	8.9µM*
N#CC(=C(N)Sc1ccccc1N)C(C#N)=C(N)Sc1ccccc1N	.	22µM*	.	.	.	.
Cc1ccc(-n2nc(-c3ccco3)cc2C(=O)O)cc1	11µM*	-7%	0%	-2%	i	-4%
NC(=O)C1CCN(Cc2nc3cc(Cl)ccc3c(=O)[nH]2)CC1	-2%	13µM*	-3%	-14%	-2%[57.5 µM]	-10%
CCn1c2c(c(=O)[nH]c1=O)C(c1ccccc1)C1=C(CC(C)(C)CC1=O)N2 (stereo unspecified)	.	54%	.	.	.	.
CC(=O)Nc1ccc2c(=O)n(-c3ccccc3)sc2c1	6.3µM*	1µM*	-13%	9%	-2%	6%
CCOc1ccccc1CNC(=O)CCCc1cn(C)c2ccccc12	-3%	-14%	2%	7%	-46%	?
Cc1c(C(=O)O)cccc1-c1ccc(/C=N/Nc2ccc(Br)cc2)o1	18%	45µM*	1%	-1%	-25%	?
CCCCCCCNC(=O)C1(CC2CC(c3cccc(Br)c3)=NO2)CCN(C(=O)CCCCCBr)CC1 (stereo unspecified)	3%	40µM*	-5%	1%	-29%	1%
CC1CC2=C(NC(=S)NC2c2ccc(F)cc2)/C(=C/c2ccc(F)cc2)C1 (stereo unspecified)	?	25µM*	0%	7%	i	-1%
COc1ccc(-c2ccc(C3C4C=CCC(C)C4C(=O)N3Cc3ccccc3)c(F)c2)cc1 (stereo unspecified)	.	.	-4%	.	.	.
O=C(NCc1ccccc1S(=O)(=O)N1CCOCC1)c1cccc(Br)c1	.	4%	.	.	.	.
CCOC(=O)C1CCCN(CC(=O)/C=C2/N(C)c3ccccc3C2(C)C)C1 (stereo unspecified)	20%	?	-3%	-2%	-29%[57.5 µM]	?
O=C1[C@H]2[C@@H](c3ccc(Cl)cc3)N3C(=O)N(c4cccc(F)c4)C(=O)[C@@]3(Cc3ccc(Cl)cc3)[C@H]2C(=O)N1C1CCCCC1	0%	.	-4%	-6%	-8%	15%
Nc1ccc2nc(-c3ccccc3)sc2c1	26%	21%	-12%	-39%	-7%	8.9µM*
COc1ccccc1CCN1CNc2c(c(=O)[nH]c(=O)n2-c2cccc(Cl)c2C)C1	.	-1%	.	.	.	.
O=C(O)c1ccc(NC(=O)c2cc(-c3ccco3)nc3ccccc23)cc1	.	7.9µM*	.	.	.	.
CCN(CC(=O)Nc1ccccc1C(F)(F)F)C(=O)Cc1ccc2ccccc2c1	.	-5%	.	.	.	.
Clc1ccc(OCCOCCN2CCc3ccccc3C2)c(Cl)c1	-11%	?	-5%	11%	-16%	11µM*
COc1ccc(CCC(=O)Nc2cnc3ccccc3c2)cc1	-6%	13µM*	7%	8%	-25%	0%
CCCCC(=O)NC(=S)Nc1nnn(CCC)n1	-14%	?	-2%	3%	i	11µM*
C=CCNCc1cccc(Br)c1	.	-20%	.	.	.	.
COc1ccc2oc(-c3ccccc3)c(C(=O)Nc3ccc(N(C)C(C)=O)cc3)c2c1	.	32%	.	.	.	.
CN(C)CCN1C(=O)C(O)=C(C(=O)c2cc3ccccc3o2)C1c1ccc(OCc2ccccc2)cc1 (stereo unspecified)	.	25µM*	.	.	.	.
CCCCN(CC)CCNC(=O)c1ccc2c(Cl)c3c(nc2c1)CCC3	8%	0%	-6%	11%	i	?
O=C(Nc1cccc(OC(F)(F)F)c1)C1Cc2c(-c3ccccc3Oc3ccccc3)ccnc2O1 (stereo unspecified)	-1%	-7%	-8%	4%	-11%	13µM*
